Screens from PubChem.
Hits are enriched below; roughly 5.3% of the tested compounds scored in any of these assays.
Vaccinia mCherry = qHTS for Stage-Specific Inhibitors of Vaccinia Orthopoxvirus: mCherry Reporter Primary qHTS | Vaccinia virus mCherry reporter infection, fluorescence | Potency, µM (titrated, usually from 36.5 µM), without a hit: at the highest dose activity change, negative = inhibition, actives largely listed as inhibitors | 0.63% of 310,000 active; calls by dose curve; tested in A549 cells; also: nearly all actives have a fitted effect of over 35% in size
FMDV inh = High Throughput Screening for Foot and Mouth Disease Virus Antivirals | FMDV antiviral cell-based qHTS | AID 1159524, 2015 | 1.2% of 410,000 active | Potency, µM (titrated, usually from 57.9 µM), without a hit: at the top dose activity change, negative = inhibition, most hits filed as inhibitors; calls by dose curve; tested in HEK293T cells; also: read-out not given here; nearly all actives have a fitted effect of over 45% in size
Vaccinia Venus = qHTS for Stage-Specific Inhibitors of Vaccinia Orthopoxvirus: Venus Reporter Primary qHTS. Potency, µM (series often up to 36.5 µM), for inactives: at the top dose activity change, negative = inhibition, usual class: inhibitors. Vaccinia virus Venus reporter expression, fluorescence. 0.46% of 330,000 active; calls by dose curve; tested in A549 cells; also: nearly all actives have a fitted effect of over 30% in size
LASV entry inh = qHTS for Inhibitors of binding or entry into cells for Lassa Virus | 1.2% of 300,000 active | Potency, µM (titrated, usually from 37.9 µM), for the others: at the top dose activity change, negative = inhibition, hits mostly inhibitors | Lassa virus pseudotype entry inhibition, cell reporter | AID 540256, 2011; calls by dose curve; tested in HEK293 cells; also: nearly all actives have a fitted effect of over 50% in size
MARV entry inh = qHTS for inhibitors of binding or entry into cells for Marburg Virus; Marburg virus pseudotyped entry inhibition, cell reporter; Potency, µM (doses to about 37.8 µM), without a hit: at the highest dose activity change, negative = inhibition, usual class: inhibitors; 1.8% of 300,000 active; calls by dose curve; tested in HEK293 cells
HCV inhibitor = qHTS Assay for Inhibitors of Hepatitis C Virus (HCV). Huh7.5.1 HCVcc-Cre infection, luciferase reporter, 44 h. Potency, µM (doses to about 41.8 µM), for inactives: at the top dose activity change, negative = inhibition, usual class: inhibitors. 3.4% of 340,000 active; active = well fitted inhibition curve with a large enough effect; inconclusive = small, poorly fitted or top-dose-only effect, or another doubt; inactive = no such curve, though single readings can be large or run the other way
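Seed cells (1,000/well) for 4 h; treat with compound and infect with HCVcc-Cre, moi about 0.5. Incubate 44 h, then detect luciferase activity.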
Active calls of the source: *; i = inactive; ? = inconclusive; / = not tested or not shown; [ ] = dose if it differs, or a comment. % is scaled to controls: 0 for no effect and ±100 for the full control effect; potency is read from the fitted curve at half-maximal effect.

SMILES	Vaccinia mCherry	FMDV inh	Vaccinia Venus	LASV entry inh	MARV entry inh	HCV inhibitor
Cc1nnc(SCC(=O)N2CC(=O)Nc3ccccc32)s1	-14.8%	2.7%	-11.0%	0.9%	5.6%[46.1 µM]	-0.5%
CCOc1ccc(C(=O)NCCS(=O)(=O)N2CCN(c3cccc(Cl)c3)CC2)cc1	-11.6%	0.0%	-11.3%	-23.2%[46.1 µM]	/	/
Oc1cccc(/C=N/N=C/c2cccc(O)c2O)c1O	i	-87.0%	-14.7%	11.2µM*	?	-7.3%
Cc1sc(NC(=O)c2ccco2)c(C(Nc2ccccn2)c2ccccc2)c1C (stereo not given)	-28.2%	-0.2%	-15.8%	?	-18.0%	14.1µM*
COCCCNC(=O)c1ccc2nc(Cc3ccc(OC)cc3)oc2c1	-16.0%	8.6%	-14.5%	?	?	7.4%
CC(=O)O[C@H]1C(=O)[C@]2(C)[C@H]([C@H](OC(=O)c3ccccc3)[C@]3(O)C[C@H](OC(=O)[C@H](O)[C@@H](NC(=O)c4ccccc4)c4ccccc4)C(C)=C1C3(C)C)[C@]1(OC(C)=O)CO[C@@H]1C[C@@H]2O	-17.7%	-1.1%	-25.9%	/	/	6.31µM*
COc1ccc(C(CCN2CCCCC2)c2c(OC)cc(OC)c3c(-c4ccccc4)cc(=O)oc23)cc1 (stereo not given)	-27.3%	18.3%	14.1µM*	/	/	2.82µM*
CN(CCCS(=O)(=O)[O-])c1ccc(/C=C/c2ccc3ccccc3[n+]2C)cc1	/	-13.3%	/	/	/	18.6%
Cc1ccc2cccc(NC(=S)NC(=O)c3ccn(C)n3)c2n1	-2.7%	-20.3%	-9.5%	?	-4.3%	31.6µM*
Cc1ccc(S(=O)(=O)N2CCN(c3nc(-c4cscn4)nc4ccccc34)CC2)cc1	-24.6%	/	-22.8%	/	/	/
CNCCCC1c2ccccc2C=Cc2ccccc21	-10.0%	-16.5%	?	?	3.55µM*	?
CCOc1cc(/C=C2\C(=O)N(Cc3ccc(C)cc3)C(C)=C2C(=O)OC)ccc1O	/	35.5µM*	-19.1%	?	1.7%	-0.6%
CC(C)(C)c1csc(NNC(=O)c2ccc(Cl)cc2)n1	7.08µM*	1.5%	?	?	?	?
COc1cc(C(CC(=O)N2CCCC2)c2c(OC)cc(OC)c3ccc(=O)oc23)cc(OC)c1OC (stereo not given)	-12.3%	0.0%	-4.4%	/	/	7.4%
OC(COc1ccc(CNCCc2ccccc2F)cc1)CN1CCCCC1 (stereo not given)	/	-9.9%	/	?	2.31µM*	?
CCN(CC(=O)Nc1ccc(NC(C)=O)cc1)C(=O)CSC(c1ccccc1)c1ccccc1	/	-15.8%	/	/	/	10µM*
O=S(=O)(c1ccc2ccccc2c1)N(C[C@@H](O)CN1CCOCC1)c1ccccc1	/	/	/	/	19.1%	/
CC(=O)c1c(C)n(-c2cccc(Cl)c2)c2ccc(OC(=O)c3ccccc3)cc12	-5.5%	-27.9%	-4.1%	1.7%[46.1 µM]	/	/
Cc1noc(C)c1C(=O)OCC(=O)c1ccc[nH]1	/	1.9%	/	18.3%	33.8%	-5.1%
N#CC1=C(SCC(=O)c2ccc(Br)cc2)NC2=C(C(=O)CCC2)C1c1ccco1 (stereo not given)	?	?	?	?	8.91µM*	4.47µM*
Cc1ccc(C[n+]2c(-c3ccc(C)cc3)cc(-c3ccc(C)cc3)cc2-c2ccc(C)cc2)cc1	?	?	3.55µM*	/	/	2.24µM*
CCN(CC(=O)Nc1ccc(NC(C)=O)cc1)C(=O)CSCC(=O)Nc1ccc(C)cc1	i	4.7%	-8.1%	3.7%[46.1 µM]	1.5%	7.8%
CCOc1ccc(-c2cc(CCCC(=O)Nc3cccc(OC)c3)no2)cc1	-5.9%	?	?	0.82µM*	?	?
CN(C)S(=O)(=O)c1cccc(NC(=O)CCCSc2ccccc2)c1	-16.4%	-23.1%	-9.5%	?	?	11.2µM*
O=C(NCC(c1cccnc1)N1CCN(Cc2ccccc2)CC1)C(=O)Nc1cccc(Cl)c1 (stereo not given)	-23.7%	-0.1%	-22.4%	?	/	/
SMILES	Vaccinia mCherry	FMDV inh	Vaccinia Venus	LASV entry inh	MARV entry inh	HCV inhibitor
COc1cc2nc(N(C)C)c(CNCc3nonc3C)cc2c(OC)c1OC	-4.6%	-2.9%	6.8%	/	/	/
NC[C@@H]1O[C@H](O[C@H]2[C@H](O)[C@H](O[C@H]3[C@@H](O)[C@H](N)C[C@H](N)[C@H]3O[C@H]3O[C@H](CN)[C@H](O)[C@H](O)[C@H]3N)O[C@@H]2CO)[C@@H](N)[C@@H](O)[C@@H]1O	/	-15.0%[16.9 µM]	/	/	/	/
Cn1c(=O)c2c(SCC(=O)c3ccccc3)nc(C3CC3)nc2n(C)c1=O	-11.4%	?	-9.3%	/	/	0.7%
CCSc1cc(C)nc2c(-c3ccccc3)cnn12	/	47.8%	/	/	/	10µM*
O=C(NCc1ccc(Cl)cc1)c1ccc2c(=O)n(CC3CCCO3)c(=S)[nH]c2c1 (stereo not given)	-15.0%	17.8µM*	-1.9%	?	7.8%[46.1 µM]	?
COc1cc2c(cc1OC)[C@@H]1O[C@](c3ccsc3)(C2)OC2=C1C(=O)CC(C)(C)C2	/	/	/	/	-12.1%[14.2 µM]	/
Cc1cc(C)cc(N(C(=O)c2snc(C(N)=O)c2N)C(C(=O)NCC2CCCO2)c2cccs2)c1 (stereo not given)	-23.0%	-11.1%	-12.5%	?	?	11.2µM*
O=C(Nc1ccc2c(c1)OCCO2)c1ccc(Cl)cc1Cl	0.8%	-9.0%	2.7%	?	?	-29.5%
CN1CCC(N(C)S(=O)(=O)c2ccc(NC(=O)COc3ccc(Cl)cc3)cc2)CC1	/	-27.7%	/	/	/	12.6µM*
Cc1sc(NC(=O)c2ccco2)c(C(c2cccnc2)N2CCN(C)CC2)c1C (stereo not given)	-31.6%	12.5%	-24.7%	?	?	?
CSCC[C@H](NC(=O)[C@H](Cc1ccccc1)NC[C@@H](NC[C@@H](N)CS)C(C)C)C(=O)O	i	4.8%	-12.8%	/	/	/
CC(C)(C)c1cc(CCC(=O)NN)cc(C(C)(C)C)c1O	2.3%	-13.3%	-11.6%	?	-5.4%[46.1 µM]	4.3%
CC(C)Nc1oc(-c2ccccc2)nc1-c1ccc(C(F)(F)F)cc1	/	/	/	/	-8.1%[14.2 µM]	/
COc1ccccc1NC(=O)N(C)C[C@H]1Oc2ncc(C#CCN(C)C)cc2C(=O)N([C@H](C)CO)C[C@H]1C	i	-8.9%	-9.1%	/	/	/
